Screening results (PubChem)
TGFb inhibitor: TGF-b pathway inhibition; AID 588855; Potency, µM (series often up to 46.1 µM), without a hit: top-dose activity, negative = inhibition, hits mostly inhibitors; 410,000 compounds, 1.2% hits; HepG2 CAGA-GFP TGF-b/SMAD3 reporter, GFP fluorescence, 18 h; TGF-beta stimulated, 500 pg/mL final; further: on the % scale 0 is the no-effect control and ±100 the full control effect; nearly all actives have a fitted effect of over 65% in size
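Read-out: total well GFP (ex488/em500-530) summed from mean per-cell fluorescence. Cells: HEPG2 CAGA-GFP, 1% FBS DMEM, 18 h at 37 degrees C with 500 pg/mL final TGF-beta. Unstimulated wells served as the full-inhibition control; stimulated DMSO wells = 0%.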
Gal4-VP16 FLuc: Gal4-VP16 reporter inhibition counter-screen; Drosophila S2 Gal4-VP16 UAS-luciferase, luminescence, 20 h; Potency, µM (doses to about 53.6 µM), inactives show at the highest dose activity, negative = inhibition, most hits filed as inhibitors; 310,000 compounds, 3.5% hits; AID 2546;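 further: Gal4-VP16 expression switched on by copper sulfate through the metallothionein promoter; on the % scale 0 is the no-effect control and ±100 the full control effect; nearly all actives have a fitted effect of over 50% in size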
HepG2 viability: kills HepG2 cells in TGF-b inhibitor counter-screen; HepG2 CAGA-GFP viability, ATP luminescence, 18 h; 410,000 compounds, 0.76% hits; Potency, µM (series often up to 46.1 µM), without a hit: at the top dose activity change, negative = cytotoxicity, hits mostly cytotoxic; AID 588856
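CellTiter-Glo luminescence gave cytotoxicity after 18 hours at 37 degrees C. The cells were HepG2 CAGA-GFP in 1% FBS DMEM, stimulated with 500 pg/mL TGF-beta after compound addition. %Activity was normalised to no-cell wells (complete cell-killing) and DMSO (no toxicity), and curves were fitted and classified.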
ATXN2 expr inh: ATXN2 expression inhibition | HEK-293 ATXN2-luciferase reporter, luminescence, 24 h | Potency, µM (doses to about 57 µM), inactives show top-dose activity change, negative = inhibition, usual class: inhibitors | 360,000 compounds, 0.72% hits | AID 1745845; further: on the % scale 0 is the no-effect control and ±100 the full control effect; nearly all actives have a fitted effect of over 55% in size
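ATXN2-luciferase reporter cells (luciferase flanked by upstream and downstream ATXN2 gene portions) were treated 24 h at 37 °C with compounds at up to 57 uM. SteadyGlo luminescence gave expression; GF-AFC fluorescence gave viability.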
ATXN viability: reduces viability in counter-screen for ATXN expression inhibitors. S2 cells (HEK-293 line with an ATXN2-luciferase reporter) viability, CellTiter-Fluor protease fluorescence, 24 h. Potency, µM (top dose mostly 56.7 µM), actives largely listed as cytotoxic. 400,000 compounds, 0.49% hits. AID 651635; further: nearly all actives have a fitted effect of over 40% in size
RORg inh: ROR gamma (mouse) transcription inhibition. 310,000 compounds, 5.4% hits. P51450. Potency, µM (top dose mostly 53.6 µM), for inactives: at the highest dose activity change, negative = inhibition, most hits filed as inhibitors. AID 2551. Drosophila S2 Gal4-RORgamma UAS-luciferase reporter, 20 h; further: on the % scale 0 is the no-effect control and ±100 the full control effect; nearly all actives have a fitted effect of over 60% in size
Target sequence (P51450 whole entry, looked up, the tested form may be a part): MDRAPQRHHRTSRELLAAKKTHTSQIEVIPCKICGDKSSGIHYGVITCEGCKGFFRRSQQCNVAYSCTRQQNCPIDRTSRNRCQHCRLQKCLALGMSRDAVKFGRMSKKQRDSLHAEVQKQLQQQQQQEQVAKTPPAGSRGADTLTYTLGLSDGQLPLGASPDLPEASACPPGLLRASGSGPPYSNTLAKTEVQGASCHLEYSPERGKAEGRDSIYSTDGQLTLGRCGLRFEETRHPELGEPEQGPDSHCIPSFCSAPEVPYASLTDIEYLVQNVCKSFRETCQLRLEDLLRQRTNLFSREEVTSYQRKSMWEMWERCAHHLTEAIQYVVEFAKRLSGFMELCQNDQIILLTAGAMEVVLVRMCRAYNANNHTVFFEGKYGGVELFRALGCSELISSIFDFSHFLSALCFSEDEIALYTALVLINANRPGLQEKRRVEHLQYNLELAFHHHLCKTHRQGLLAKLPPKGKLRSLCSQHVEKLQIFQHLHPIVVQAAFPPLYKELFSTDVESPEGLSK
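In this cell-based reporter format, copper sulfate (700 uM final) drives Gal4–ROR gamma fusion expression from a metallothionein promoter in Drosophila Schneider cells; compounds preincubated 1 hr, reporter read after 20 hr at ambient temperature.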
Active calls of the source: *; i = inactive; ? = inconclusive; . = no result given; [ ] = dose if it differs, or a comment. Most compounds without a hit are left out; they make up all but 6.1% or so of the library. The call rests on the fitted dose curve; in most records, active means well fitted curve in the direction sought with a large enough effect; inconclusive means small, poorly fitted or top-dose-only effect, or another doubt; inactive means no such curve, though single readings can be large; an effect the other way counts as inactive or inconclusive. Potency means the concentration at half of the fitted maximal effect.

SMILES	TGFb inhibitor	Gal4-VP16 FLuc	HepG2 viability	ATXN2 expr inh	ATXN viability	RORg inh
C/C(=N\NC(=O)c1ccco1)c1cc2ccccc2o1	3%	-9%	13%	17%	i	0%
Cc1cccc(OCCn2c(NC(=O)c3ccco3)nc3ccccc32)c1	-6%	2µM*	-24%	?	.	1.4µM*
C/C(=N/NC(=O)c1cnccn1)c1ccncc1	17%	6%	11%	-12%[11.3 µM]	i	2%
CNc1ccc(Br)cc(C(=O)/C=C/c2cccc(Cl)c2Cl)c1=O	?	-2%	-34%	?	?	0%
CN(c1ncccc1CNc1nc(Nc2ccc3c(c2)CC(=O)N3)ncc1C(F)(F)F)S(C)(=O)=O	.	.	.	4.3µM*	.	.
Cc1[nH]n2c(=O)c3c(nc2c1-c1cccc2ccccc12)CCC3	-12%	?	-45%	-15%	i	13µM*
CC(C)c1nc2cccnc2n1C1CCN(C(=O)Cn2cccn2)CC1	.	.	.	.	i	.
O=S(=O)(Nc1ncccn1)c1ccc(NC(=S)NCc2ccco2)cc1	-16%	2%	-11%	3%	i	-13%
CCOc1ccc(CCN2C(=O)C(=O)N([C@@H](CC(C)C)CN3CCC[C@H]3CN3C(=O)C(=O)NC[C@@H]3Cc3ccccc3)C[C@@H]2Cc2ccc(O)cc2)cc1	.	.	.	0%	?	.
COc1ccccc1/C=C/C(=O)NC(=S)NCC1CCCO1 (centres undefined)	0%	?	-11%	11%	i	2.8µM*
CC(C)(O)C#Cc1ccc(CN2CCc3nnc(CCNC(=O)c4ccco4)n3CC2)cc1	.	.	.	.	i	.
Cc1ccc(-n2c3nc(=O)[nH]c(=O)c-3cc3c(C)nn(-c4ccccc4)c32)cc1Cl	6%	.	5%	5%	i	.
COc1ccc(-c2n[nH]c(=S)n2C2CCCCC2)cc1	4%	7.1µM*	-1%	0%	i	3.2µM*
Cc1ccc(C)c(N2CCN(C(=O)CCc3c(C)nn(-c4ccc(N5CCCC5)nn4)c3C)CC2)c1	13µM*	.	-36%	.	.	.
COc1ccc(NC(=O)COc2ccc(S(=O)(=O)NC3CCCCC3)cc2)c(OC)c1	-34%	.	-18%	4%	?	.
Cc1c2oc3c(C)ccc(C(=O)NC4C(=O)NC(C(C)C)C(=O)N5CCCC5C(=O)N(C)CC(=O)N(C)C(C(C)C)C(=O)OC4C)c3nc-2c(C(=O)NC2C(=O)NC(C(C)C)C(=O)N3CCCC3C(=O)N(C)CC(=O)N(C)C(C(C)C)C(=O)OC2C)c(N)c1=O (centres undefined)	.	.	.	0.0004µM*	.	.
CC1SC(=S)N(c2ccc(N(C)C)cc2)C1=O (centres undefined)	16µM*	13µM*	-75%	-21%	i	11µM*
CC(=O)c1cccc(NS(=O)(=O)c2cccc(S(=O)(=O)c3ccc(Br)cc3)c2)c1	?	.	5%	?	?	.
COc1ccc(CN2CC[C@H]3C=CC[C@@H](C(=O)Nc4nccs4)[C@H]3C2=O)cc1OC	21%	.	47%	.	.	.
CCOC(=O)C1=C(C)Nc2ncnn2C1c1c[nH]c2ccccc12 (centres undefined)	?	0%	6%	-4%	i	10µM*
CCCCc1c(-c2ccccc2OC)ncn1Cc1cccc(-c2ccccc2)c1	.	.	.	28µM*	?	.
CCCC(C)Sc1nc2c([nH]1)c(=S)n(C)c(=O)n2C (centres undefined)	?	.	-32%	-30%	i	.
COc1cccc(OCCNC(=O)CSc2ccc(C(F)(F)F)cc2[N+](=O)[O-])c1	0%	3.5µM*	1%	3%	i	8%
CC(C)(C)OC(=O)NCc1ccc(NC(=O)c2nc[nH]c2C(=O)NCCCNC(=O)c2[nH]cnc2C(=O)Nc2ccc(CNC(=O)OC(C)(C)C)cc2)cc1	5%	.	8%	-15%	i	.
NNC(=O)c1cccc(S(=O)(=O)Nc2cccc(C(F)(F)F)c2)c1	-8%	-7%	22%	.	i	-9%
Cc1cccc(-n2nc(C(=O)c3ccco3)cc(-c3nc4ccccc4[nH]3)c2=N)c1	-7%	5µM*	-7%	.	i	2.5µM*
Cc1cc(/C=C/c2c(C)cnc3ccccc23)ccc1N(C)C	?	.	-66%	.	.	.
CN(C)c1ccc(C=C2c3ccccc3-c3ccccc32)cc1	-3%	.	-8%	.	.	.
Cc1ccc(NC(=O)CSc2nc(=O)n(CCN3CCOCC3)c3c2CCC3)cc1Cl	?	.	-32%	.	.	.
